Hits are enriched below; roughly 3.5% of the tested compounds scored in any of these assays.
Pf apPOL inh: Pf-apPOL DNA polymerase inhibition | actives 0.25% (n = 210,000) | AID 1794808 | Recombinant Pf-apPOL, molecular beacon fluorescence, 1.5 h | inhibition, % at 10 µM
mHTT-CaM PPI inh: inhibitors of human mutant huntingtin-calmodulin interaction; P42858; inhibition, % at 15 µM; actives 3.6% (n = 190,000); AlphaScreen His-mHTT/GST-CaM binding, luminescence; AID 1671202;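 also: 0% = both proteins with DMSO and 100% = one protein alone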
Starred values were filed as active, the others as inactive; . = no result given; ! = not active in a repeat. Rule as the data show it: active = inhibition above about 50%; inactive = the rest.

SMILES	Pf apPOL inh	mHTT-CaM PPI inh
CCOCCCNC(=O)C(NC(=O)c1ccccn1)c1ccc(C)cc1 (stereo unspecified)	-5.6	1.0
COc1cccc(N2CCN3c4ccccc4CC(C(=O)NC(C)C)C3C2)c1 (stereo unspecified)	-1.5	32.2
Cc1ccc(CN2CCc3ccccc3C2)o1	-0.7	-3.5
Cc1ccc(N2NC(=O)/C(=C\c3cccc(Br)c3)C2=O)cc1C	-2.3	69.0*
CCOC(=O)C(C)Oc1ccc2c(=O)c(-c3ccc4c(c3)OCCCO4)c(C)oc2c1 (stereo unspecified)	4.7	9.7
COc1ccc(-c2nccc(C3CCCN(C(=O)c4ccccc4C)C3)n2)cc1 (stereo unspecified)	0.0	2.7
O=C1CC(c2ccc(Cl)cc2)CC2=C1C(c1ccccc1[N+](=O)[O-])Nc1ccccc1N2 (stereo unspecified)	-7.0	25.0
COc1ccc(Br)cc1/C=C1/SC(=Nc2ccccc2)NC1=O	-2.9	19.0
COc1cc2c(cc1OC)C(C(=O)Nc1cc(C)ccn1)C1c3ccccc3CCN1C2=O (stereo unspecified)	-1.0	69.0*
COc1cccc(CSc2nc(C)c(CC(=O)NCc3ccccn3)c(=O)[nH]2)c1	-11.8	-9.5
O=C(Cc1ccc(F)cc1)Nc1nnc(C2CC(=O)N(c3ccc(Cl)cc3)C2)o1 (stereo unspecified)	-5.5	67.0*
O=C(Nc1cc(-c2ccco2)nn1-c1cc(C(F)(F)F)cc(C(F)(F)F)c1)C1CCC1	90.8*	.
O=C1OCCN1C(=O)[C@H]1[C@H](c2ccc(Cl)cc2)C(c2cccc(Cl)c2)=NN1c1ccccc1	-4.9	46.4
CC(=O)N1CCc2[nH]c3ccc(C(=O)N(C)c4cccc(Cl)c4)cc3c2C1	-5.5	50.4*
O=C(O)c1ccc(NC2OCC(O)C(O)C2O)cc1 (stereo unspecified)	-7.1	.
COc1ccc(OC)c(NC(=O)NCCC2CCN(C(=O)NC3CCCCC3)CC2)c1	8.1	5.2
Cc1oc2ccn(Cc3ccc(F)cc3)c(=O)c2c1C(=O)N1CCN(C(C)C)CC1	-4.5	-4.9
CN(C)c1ccc(C(=O)Nc2nnc(-c3ccc(Br)cc3)o2)cc1	-30.5	60.4*
COc1ccc(C(=O)Nc2nc(CC(=O)Nc3ccc4c(c3)OCCO4)cs2)cc1	-1.6	16.9
O=C(c1ccc(Br)o1)N1CCN(Cc2ccc3c(c2)OCO3)CC1	0.4	4.0
O=C(Nc1cc(C(F)(F)F)ccc1N1CCCC1)c1cc([N+](=O)[O-])ccc1Cl	-2.0	-1.0
Cc1ccc(-c2n[nH]c(C)c2NC(=O)C(C)(C)C)c(C)c1	-2.3	11.6
Cn1ccnc1C(O)c1cc(C(C)(C)C)c(O)c(C(C)(C)C)c1 (stereo unspecified)	-7.0	17.6
CCOc1ccccc1CN1CCC(c2nc3cccnc3n2CC)C1 (stereo unspecified)	-5.2	17.9
COc1ccc(CN2COc3ccc4c(c3C2)OC(=Cc2ccco2)C4=O)cc1	-6.5	50.9*
SMILES	Pf apPOL inh	mHTT-CaM PPI inh
O=C(NCCc1cccnc1)C1CN(S(=O)(=O)c2cccnc2)CC12CCCCC2 (stereo unspecified)	-4.7	3.2
COc1ccc(C2Oc3c(OC)cccc3C3CC(c4ccc(C)o4)=NN32)cc1 (stereo unspecified)	-11.3	83.0*
COC(=O)C1CN(Cc2cn(Cc3ccc(F)cc3)nn2)CCS(=O)(=O)N1Cc1ccc(OC)cc1 (stereo unspecified)	1.4	24.7
N#C/C(=C\c1ccccc1[N+](=O)[O-])c1nc(-c2ccc3c(c2)OCO3)cs1	-2.8	8.7
Cc1ccc(NC(=O)N2CCn3cccc3C2C)cc1F (stereo unspecified)	78.8*	5.3
Cc1ccc(NS(=O)(=O)c2ccc3[nH]c4c(c3c2)CCCCC4)nc1	-3.8	60.4*
Cc1cc(C(=O)Nc2cccc(-c3nc4ccccc4s3)c2)on1	53.7*	-2.0
CC(C)C(=O)NC(c1cccs1)c1cc(Cl)c2cccnc2c1O (stereo unspecified)	16.2	18.0
COc1ccc(-c2[nH]ncc2-c2cnn(-c3ccccc3)c2)c(O)c1C	3.0	16.6
CCCC1CCC(C2=N/C(=C/c3ccc(OC)c(OC)c3)C(=O)O2)CC1 (stereo unspecified)	-1.4	-4.0
COc1ccc(C2CC(c3cccc(Br)c3)Nc3ncnn32)c(OC)c1OC (stereo unspecified)	-3.7	60.0*
COc1ccc(C(=O)NCC(=O)c2ccccc2)cc1	-4.1	-2.3
O=C(c1ccc([N+](=O)[O-])cc1)N1CCSC1c1ccccc1 (stereo unspecified)	-5.8	4.0
CCCCNC(=O)CN1C(=O)/C(=C/c2ccc(C(F)(F)F)cc2)Sc2ccccc21	2.3	-6.0
CCCC1c2cccn2CCN1C(=O)Nc1cccc(F)c1 (stereo unspecified)	-12.9	25.7
CC1(C)C2CCC1(C)C(OCC(O)CN1CCN(c3cccc(C(F)(F)F)c3)CC1)C2 (stereo unspecified)	-5.4	93.3*
CNc1cc(Nc2ccc(C)cc2)c2c3c(onc13)-c1ccccc1C2=O	1.9	95.0*
COc1ccc(OC)c(NC(=O)c2cc3c(n2C)CCN(Cc2ccc(C)cc2)C3)c1	-4.8	78.3*
O=S(=O)(c1cccn2cnnc12)N(Cc1cccc(F)c1)c1ccc(F)c(F)c1	-3.6	41.4
CC(C)(C)N=C1Nc2ccccc2NC12CCCN(C(=O)NCc1ccco1)C2 (stereo unspecified)	3.6	29.9
CCN(CC)c1ncc2c(n1)CC(c1ccco1)CC2=O (stereo unspecified)	-2.6	3.0
C1CCCN(C2CCN(C3CC4CCC3C4)CC2)CC1 (stereo unspecified)	-6.6	81.0*
COc1ccc(-c2cn3c(n2)c(=C2CCCN2)c(=O)n3-c2ccccc2)cc1	-6.8	63.0*
COc1cc(CN2COc3ccc4c(c3C2)OC(=Cc2ccco2)C4=O)cc(OC)c1OC	-19.0	50.9*
CC(C)(C)OC(=O)NCc1ccccc1/C=C/S(=O)(=O)NCc1ccccc1	49.4	0.6
SMILES	Pf apPOL inh	mHTT-CaM PPI inh
Cc1cccc(C(=O)N2CCCC(C(=O)Nc3ccc(C)c(Cl)c3)C2)c1 (stereo unspecified)	-22.8	30.4
CN(Cc1ccccc1)C(=O)NC1(C(F)(F)F)Oc2ccccc2O1	-4.3	4.0
CC(C)C(=O)NC(c1cccc([N+](=O)[O-])c1)c1ccc2cccnc2c1O (stereo unspecified)	5.2	100.0*
O=[N+]([O-])c1ccc(N2CCCC2)cc1SCc1ccco1	-1.0	6.8
O=C(Nc1cc(-c2ccco2)nn1CCO)c1cnccn1	-1.2	92.2*
CCOc1cc(/C=C2\NC(=O)NC2=O)cc(Cl)c1OCc1ccccc1F	-2.0	68.0*
Cc1ccc(NC(=O)CSc2nnc(-c3ccco3)c(-c3ccco3)n2)cc1C	7.5	93.0*
CC1(C)C2CCC1(C)C(OCC(O)CN(CCO)CCO)C2 (stereo unspecified)	1.5	0.0
O=C(NCc1cccnc1)C1CCN(S(=O)(=O)c2cccc3nsnc23)CC1	-0.7	-3.0
CCN1CCN(CC(O)COCC2COc3ccccc3O2)CC1 (stereo unspecified)	-4.3	-2.5
Cc1[nH]nc2c1C(c1cc3c(cc1Br)OCO3)C(C#N)=C(N)O2 (stereo unspecified)	-46.1	-0.6
Cc1cc(C)c(S(=O)(=O)N=C2C=C(Br)C(=O)c3ccccc32)cc1C	2.5	41.0
COc1ccc(-c2coc3c(C)c4oc(=O)c5ccccc5c4cc23)cc1	-8.2	-2.0
COc1ccc(NC(=O)N2CCCC3(C2)Nc2ccccc2NC3=NC(C)(C)C)c(C)c1 (stereo unspecified)	-6.9	24.9
O=C(CCCn1cccc1)Nc1ccccc1Cl	-7.1	-8.1
O=C(Nc1ccc2oc(-c3ccccc3)nc2c1)c1ccccc1[N+](=O)[O-]	-0.4	23.6
